Compounds without any hit were thinned out: in the full panel of roughly 83,000, 20% have a hit.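 Compound tested at a single concentration for 48 hours in 96-well plates; a percent growth value below 10 was scored as active.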 Active and inactive are the calls of the source.
Columns and labels:
Assay in all cases: NCI-60 one-dose screen, 48 h (100 = growth as untreated, 0 = no growth, -100 = all killed)
Conditions in all cases: 10 µM unless noted
NCI-H23 lung = system: NCI-H23 lung
NCI-H226 lung = system: NCI-H226 lung
NCI-H322M lung = system: NCI-H322M lung
HOP-62 NSCLC = system: HOP-62 NSCLC
NCI-H460 lung = system: NCI-H460 lung
HOP-92 NSCLC = system: HOP-92 NSCLC
NCI-H522 lung = system: NCI-H522 lung
A549/ATCC NSCLC = system: A549/ATCC NSCLC
COLO 205 colon = system: COLO 205 colon
DU-145 prostate = system: DU-145 prostate
K-562 leukemia = system: K-562 leukemia
MALME-3M melanoma = system: MALME-3M melanoma
MDA-MB-231 breast = system: MDA-MB-231 breast
SF-268 CNS = system: SF-268 CNS
SF-295 CNS = system: SF-295 CNS
SF-539 CNS = system: SF-539 CNS
UACC-257 melanoma = system: UACC-257 melanoma
M14 melanoma = system: M14 melanoma
786-0 renal = system: 786-0 renal
RXF 393 renal = system: RXF 393 renal

Measured: growth

CC1(C)N=C(N)N=C(N)N1c1ccc(OCC(=O)Nc2ccccc2)c(Cl)c1
active: HOP-62 NSCLC -3.64% | NCI-H522 lung -7.05% | UACC-257 melanoma -3.5%
inactive: NCI-H23 lung 24% | NCI-H226 lung 99.7% | NCI-H322M lung 40.2% | NCI-H460 lung 15.3% | HOP-92 NSCLC 13.4% | A549/ATCC NSCLC 11.2% | COLO 205 colon 82.9% | DU-145 prostate 39.1% | K-562 leukemia 18.5% | MALME-3M melanoma 55.1% | MDA-MB-231 breast 68.9% | SF-268 CNS 28% | SF-295 CNS 23.5% | SF-539 CNS 23.8% | M14 melanoma 25.7%

O=C(Cn1c2ccccc2c2ccncc21)N/N=C\c1ccc2ccccc2c1
inactive: NCI-H23 lung 55% | NCI-H226 lung 31.9% | NCI-H322M lung 39.1% | HOP-62 NSCLC 19.8% | NCI-H522 lung 38% | COLO 205 colon 31.6% | SF-268 CNS 41.6% | SF-295 CNS 28.7% | SF-539 CNS 27.6% | UACC-257 melanoma 59.7% | M14 melanoma 30.9%
active: NCI-H460 lung 5.42% | HOP-92 NSCLC -7.39% | A549/ATCC NSCLC -10.1% | 786-0 renal -3.98% | DU-145 prostate 9.11% | MALME-3M melanoma 3.45% | MDA-MB-231 breast 5.36% | RXF 393 renal 1.74%

Cc1[nH]n(C(=O)c2ccncc2)c(=O)c1N=Nc1ccc(S(=O)(=O)Nc2ccncn2)cc1
inactive: NCI-H23 lung 100% | NCI-H226 lung 90% | NCI-H322M lung 115% | HOP-62 NSCLC 76.6% | NCI-H460 lung 115% | HOP-92 NSCLC 54.7% | NCI-H522 lung 102% | A549/ATCC NSCLC 18.9% | COLO 205 colon 127% | DU-145 prostate 126% | K-562 leukemia 55.3% | MALME-3M melanoma 124% | MDA-MB-231 breast 103% | SF-268 CNS 95.5% | SF-295 CNS 134% | SF-539 CNS 107% | M14 melanoma 106%
active: UACC-257 melanoma -1.41%

CCn1c(SCC(=O)c2ccc(Br)cc2)nnc1-c1cc2c([nH]c3ccccc32)c(-c2cccc(O)c2)n1
active: RXF 393 renal 1.81%
inactive: NCI-H23 lung 85.2% | NCI-H226 lung 94.4% | NCI-H322M lung 79.2% | HOP-62 NSCLC 67.6% | NCI-H460 lung 68.1% | HOP-92 NSCLC 95.2% | NCI-H522 lung 49.2% | A549/ATCC NSCLC 41% | 786-0 renal 32.9% | COLO 205 colon 108% | DU-145 prostate 85.3% | MALME-3M melanoma 64.6% | MDA-MB-231 breast 75.4% | SF-268 CNS 72.5% | SF-295 CNS 41.1% | SF-539 CNS 60.9% | UACC-257 melanoma 83.8% | M14 melanoma 72.2%

C=C1C(=O)O[C@H]2[C@H]1CC/C(COC(=O)c1ccccc1)=C\CC[C@@]1(C)O[C@@H]21
active: NCI-H226 lung -37.2% | HOP-92 NSCLC -41.9% | NCI-H522 lung -77.7% | 786-0 renal -59.2% | COLO 205 colon -64.7% | DU-145 prostate 6.11% | MALME-3M melanoma -65% | MDA-MB-231 breast -37.1% | RXF 393 renal -84% | SF-539 CNS -65.5% | M14 melanoma -31.9%
inactive: NCI-H23 lung 45% | NCI-H322M lung 59.3% | HOP-62 NSCLC 36.6% | NCI-H460 lung 38% | A549/ATCC NSCLC 23.3% | SF-268 CNS 41% | SF-295 CNS 60.8% | UACC-257 melanoma 30%

O=C(Cn1c2ccccc2c2ccncc21)N/N=C/c1c[nH]c2ccccc12
active: NCI-H460 lung 1.47%
inactive: NCI-H23 lung 48.3% | NCI-H226 lung 73.3% | NCI-H322M lung 72.8% | HOP-62 NSCLC 55.5% | HOP-92 NSCLC 61.2% | NCI-H522 lung 58.8% | A549/ATCC NSCLC 25.2% | 786-0 renal 44% | COLO 205 colon 88.2% | DU-145 prostate 53.5% | MALME-3M melanoma 43.7% | MDA-MB-231 breast 19.6% | RXF 393 renal 49.2% | SF-268 CNS 71.4% | SF-295 CNS 87.5% | SF-539 CNS 86.4% | UACC-257 melanoma 88.3% | M14 melanoma 68.2%

O=C1OC(c2ccc(-c3ccccc3)cc2)=C/C1=C/C=C/c1ccccc1
inactive: NCI-H23 lung 100% | NCI-H226 lung 82.3% | NCI-H322M lung 92.5% | HOP-62 NSCLC 97.1% | NCI-H460 lung 103% | HOP-92 NSCLC 68.7% | NCI-H522 lung 95.1% | COLO 205 colon 120% | DU-145 prostate 111% | K-562 leukemia 96% | MALME-3M melanoma 104% | MDA-MB-231 breast 105% | SF-268 CNS 90.5% | SF-295 CNS 65.6% | SF-539 CNS 105% | M14 melanoma 112%
active: A549/ATCC NSCLC 9.59% | UACC-257 melanoma -13.8%

COc1cc2ncnc(Oc3ccc(NC(=O)Nc4ccc(CN5CCOCC5)c(C(F)(F)F)c4)c4ccccc34)c2cc1OC
inactive: NCI-H23 lung 16.8% | NCI-H322M lung 19.3% | HOP-62 NSCLC 66.8% | NCI-H460 lung 25.4% | NCI-H522 lung 19.8% | A549/ATCC NSCLC 23.1% | 786-0 renal 37.1% | COLO 205 colon 13.4% | DU-145 prostate 32.6% | MDA-MB-231 breast 51.2% | RXF 393 renal 20.8% | SF-268 CNS 23.3% | SF-295 CNS 40.6% | SF-539 CNS 55.4% | UACC-257 melanoma 21.1% | M14 melanoma 20.4%
active: NCI-H226 lung 1.53% | HOP-92 NSCLC -2.3% | MALME-3M melanoma -11.1%

CN1C(=O)C2(SCC(C(=O)NCC(=O)OC(C)(C)C)N2C(=O)C2CCCCC2)c2ccccc21 (configuration not stated)
inactive: NCI-H23 lung 94.4% | NCI-H226 lung 91.6% | NCI-H322M lung 95.3% | HOP-62 NSCLC 95% | NCI-H460 lung 102% | HOP-92 NSCLC 85.8% | NCI-H522 lung 80.9% | A549/ATCC NSCLC 95.2% | 786-0 renal 94.7% | COLO 205 colon 99.9% | DU-145 prostate 105% | MALME-3M melanoma 101% | MDA-MB-231 breast 100% | RXF 393 renal 105% | SF-268 CNS 96.7% | SF-295 CNS 96.9% | SF-539 CNS 99.8% | UACC-257 melanoma 92.7% | M14 melanoma 100%

COc1ccc(/C=N/C2=NNC(C)(c3ccccc3O)N2C(Cc2c[nH]c3ccccc23)C(=O)O)cc1 (configuration not stated)
active: HOP-92 NSCLC 2.13% | COLO 205 colon 8.42%
inactive: NCI-H23 lung 22.8% | NCI-H226 lung 53.2% | NCI-H322M lung 56.1% | HOP-62 NSCLC 32.7% | NCI-H460 lung 20.4% | NCI-H522 lung 18.9% | A549/ATCC NSCLC 42.5% | 786-0 renal 58.3% | DU-145 prostate 58.9% | MALME-3M melanoma 12.9% | MDA-MB-231 breast 28.8% | RXF 393 renal 35.5% | SF-268 CNS 40.2% | SF-295 CNS 35.3% | SF-539 CNS 45.2% | UACC-257 melanoma 23.5% | M14 melanoma 10.8%

From PubChem BioAssay (NCI)
